Results with a measured potency or affinity are listed apart. Records with an inconclusive call do not appear. A number with no mark means an inactive call.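 Rule for the calls: active = a valid curve of falling signal whose half-effect concentration is at most ten times the top tested dose; inconclusive = flat curve at 30 to 70% inhibition, or poor fit; inactive = signal rise, flat within 30%, or potency beyond limit.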
biological target: Scavenger receptor class B member 1 (Mus musculus) (UniProt Q61009); experiment: mouse SR-BI DiI-HDL uptake blockers – ldlA[mSR-BI] cells, fluorescence, cherry pick, dose response (AID 493194); settings: CHO ldlA[mSR-BI] DiI-HDL uptake fluorescence, 3 h; series mostly up to 35 µM; activity change, negative = inhibition: at the top concentration;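 note: CHO cells lacking LDL receptor and overexpressing mouse SR-BI; cellular uptake of fluorescently labeled HDL measured as cell fluorescence; 0% = median of neutral control wells and -100% = median of positive control wells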
Sequence (Q61009 whole entry, looked up): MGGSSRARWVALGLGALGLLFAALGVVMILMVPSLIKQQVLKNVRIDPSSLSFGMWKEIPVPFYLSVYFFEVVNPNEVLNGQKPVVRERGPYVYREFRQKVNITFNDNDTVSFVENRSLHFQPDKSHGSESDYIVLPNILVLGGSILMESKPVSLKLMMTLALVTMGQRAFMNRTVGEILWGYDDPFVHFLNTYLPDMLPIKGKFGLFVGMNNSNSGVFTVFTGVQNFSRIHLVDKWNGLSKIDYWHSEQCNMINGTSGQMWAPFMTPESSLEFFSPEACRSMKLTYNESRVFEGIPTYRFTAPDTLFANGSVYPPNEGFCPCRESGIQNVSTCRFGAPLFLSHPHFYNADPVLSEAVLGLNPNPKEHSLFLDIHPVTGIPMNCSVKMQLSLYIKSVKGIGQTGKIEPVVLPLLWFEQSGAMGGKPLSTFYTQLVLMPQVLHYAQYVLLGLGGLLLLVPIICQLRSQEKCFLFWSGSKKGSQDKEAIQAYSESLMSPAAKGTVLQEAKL

Structure (SMILES)	activity change, negative = inhibition
O=C(Nc1cccc(NC(=O)c2ccccc2[N+](=O)[O-])c1)c1ccccc1Cl	-0.244%
CC(C)(C)C(=O)Nc1sc2c(c1-c1nc3ccccc3[nH]1)CCCC2	-43.5%
O=C(N[C@@H]1C/C=C\C[C@@H](CC(=O)N(CCO)Cc2ccccc2)C(=O)NCCOC1=O)OCC1c2ccccc2-c2ccccc21	-31.4%
COc1ccc(S(=O)(=O)N2CCC(C(=O)NN3CCCCC3)CC2)cc1OC	4.12%
COc1ccccc1-n1cnc2cc(NCc3ccco3)ccc21	-0.766%
COc1ccc2sc(-c3ccc(N(C)C)cc3)c(C#Cc3cncn3C)c2c1	10.8%
CCN(C(=O)COn1nnc2ccc(S(=O)(=O)N(C)C)cc21)C1CCS(=O)(=O)C1 (stereo not given)	-1.5%
COc1ccc([C@H]2CC(=O)C=C(c3cccc4c3sc3ccccc34)C2)cc1OC	-55.4%
COc1ccc(OCC(O)Cn2c(Nc3cccc(C)c3)nc3c2c(=O)n(C)c(=O)n3C)cc1 (stereo not given)	-47.7%
COC(=O)c1cnc(Oc2ccc(NC(=O)NC(=O)c3c(OC)cccc3OC)cc2)cc1C(F)(F)F	-25.2%
COc1ccc(-c2cc(C(F)(F)F)nc(SCCC(=O)N3CCN4CCCC4C3)n2)cc1 (stereo not given)	0.459%
COc1cc(NC(=O)C2CC(c3c(F)cccc3Cl)=NO2)c(OC)cc1Cl (stereo not given)	-16.2%
COc1cc(NC(=O)c2cc(-n3cnnc3)ccc2Cl)cc(OC)c1	20%
CC(=O)Nc1cccc(NC(=O)c2ccc3c(c2)CCN3S(=O)(=O)c2ccccc2)c1	-18.7%
O=C(C[C@@H]1C/C=C\C[C@H](NC(=O)OCC2c3ccccc3-c3ccccc32)C(=O)O[C@H](c2ccccc2)CNC1=O)NCCO	-1.21%
